Bioassay records: PubChem, National Center for Advancing Translational Sciences (NCATS)
Shown are actives, neighbours in structure and some others; about 2.4% of the full set was active somewhere.
Cruzain inh Det: blocks cruzain activity in presence of Triton detergent | purified cruzain, Z-FR-AMC fluorescence, 0.01% Triton | P25779 | 200,000 tested, 0.43% active | Potency, µM, hits mostly inhibitors; note: nearly all actives have a fitted effect of over 40% in size
Target sequence (P25779 123-467 limits assumed): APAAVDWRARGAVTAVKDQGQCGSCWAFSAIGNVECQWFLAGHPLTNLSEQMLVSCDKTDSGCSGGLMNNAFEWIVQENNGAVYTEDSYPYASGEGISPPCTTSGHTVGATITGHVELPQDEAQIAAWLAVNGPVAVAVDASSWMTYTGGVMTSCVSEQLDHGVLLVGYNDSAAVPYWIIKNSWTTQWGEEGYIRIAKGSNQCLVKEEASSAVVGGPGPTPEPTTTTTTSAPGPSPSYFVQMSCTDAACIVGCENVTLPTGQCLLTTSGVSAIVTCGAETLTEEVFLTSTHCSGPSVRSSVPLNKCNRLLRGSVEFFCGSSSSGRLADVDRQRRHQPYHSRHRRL
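In this qHTS format, compounds are incubated with 1.5 nM cruzain for 15 min at room temperature before 2 uM Z-FR-AMC is added. Release of AMC is followed at 360/450 nm, and progress is taken as the 60 s fluorescence difference.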
Cruzain inh noDet: blocks cruzain activity in detergent-free assay; P25779; purified cruzain, Z-FR-AMC fluorescence, no detergent; Potency, µM, hits mostly inhibitors; 200,000 tested, 2.3% active; note: nearly all actives have a fitted effect of over 40% in size
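Detergent-free condition (0.00005% Triton X-100) in acetate buffer pH 5.5 with DTT. 1.5 nM enzyme and compound were pre-mixed 15 min, then 2 uM Z-FR-AMC substrate added; reaction progress from fluorescence change between first and third reads (60 s).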
Of the large screens only hits and unclear results are named; the others gave an inactive call. Calls come from the whole dose curve; as a rule, active = well fitted curve in the direction sought with a large enough effect; inconclusive = small, poorly fitted or top-dose-only effect, or another doubt; inactive = no such curve, though single readings can be large; an effect the other way counts as inactive or inconclusive.

COc1ccc(N(C)S(=O)(=O)c2cccc(C(=O)OC(C(=O)Nc3cc(C)cc(C)c3)c3ccccc3)c2)cc1 (stereo not given)	Cruzain inh noDet 10µM
Cc1[nH]nc(-c2ccc(OCc3cnn(-c4ccccc4)c3)c(C)c2O)c1Oc1ccccc1	Cruzain inh noDet 12.6µM
O=C1NC(=S)S/C1=C\c1ccc(SCc2ccco2)o1	Cruzain inh Det 16µM, Cruzain inh noDet inconclusive
COc1ccc(CNC(=O)Cn2c(=O)nc(-c3ccccc3F)c3cc(Cl)ccc32)cc1OC	none
CCOC(=O)N1CCN(C(=O)Cc2ccc(Cl)cc2)CC1	none
CN1CCN(c2ncc3nc(-c4ccccc4)c(=O)n(C4CC4)c3n2)CC1	Cruzain inh Det 32µM, Cruzain inh noDet 25µM
Cn1c(SCC(=O)Nc2ccccc2)nnc1-c1ccccc1	none
CC1CCN(C(=O)CN2CCSc3ccccc32)CC1	none
O=C(Nc1cccc(Cl)c1)Nc1ccc(Cl)cn1	Cruzain inh noDet 25µM
COCCn1c(=NC(=O)CN2C(=O)CCC2=O)sc2cc(S(N)(=O)=O)ccc21	none
CCCCC(=O)Nc1ccc(C(=O)Nc2ccc(OC)cc2[N+](=O)[O-])cc1	Cruzain inh noDet 15.8µM
COC(=O)CCC(=O)NC(=S)Nc1sc(C)c(C)c1C(N)=O	Cruzain inh noDet inconclusive
O=C(N/N=C/c1ccccc1Cl)c1[nH]c2ccc(Br)cc2c1-c1ccccc1	Cruzain inh noDet 13µM
CCOc1ccc(-n2c(SCC(=O)N3CCc4ccccc43)nc3c([nH]c4ccccc43)c2=O)cc1	none
Cc1cccc(OCC(=O)Nc2ccc(Cl)c(-c3nc4ncccc4o3)c2)c1C	Cruzain inh noDet inconclusive
CCOc1ccc(C(=O)NCCc2csc(-c3ccc(C(F)(F)F)cc3)n2)cc1OCC	none
CCCc1cc(C(=O)Nc2sc(C)c(C)c2C(=O)OCC)no1	Cruzain inh noDet 20µM
COc1ccc(CC(=O)Nc2ccc(-c3noc(-c4cccc(OC)c4)n3)cc2)cc1	Cruzain inh noDet 7.9µM
CCN(CC)S(=O)(=O)c1ccc2c(c1)N(CC(=O)NCc1ccccc1)C(=O)C1CCCCN21 (stereo not given)	none
CCOc1ccccc1NC(=O)C(OC(=O)c1ccccc1NS(=O)(=O)c1cccs1)c1ccccc1 (stereo not given)	Cruzain inh noDet inconclusive
CCCCc1ccc(NC(=O)c2ccc3c(c2)CCN3S(=O)(=O)c2ccccc2)cc1	Cruzain inh noDet inconclusive
COc1ccc(NC(=O)CC2C(=O)N(c3ccc(C)cc3)C(=O)N2C2CCCC2)cc1 (stereo not given)	none
Cc1ccc(NC(=O)CN2C=NS(=O)(=O)c3ccccc32)cc1	none
C#CCOC(=O)/C(=C/C=C/c1ccccc1)NC(=O)c1ccccc1	Cruzain inh Det 7.1µM, Cruzain inh noDet 13µM
O=C(NCCc1nc2ccccc2[nH]1)c1ccc(Cl)c([N+](=O)[O-])c1	Cruzain inh Det 1.26µM, Cruzain inh noDet 2µM
O=C(COc1cc(Cl)ccc1Cl)Nc1ccc2c(c1)CCC2	Cruzain inh noDet 25.1µM
c1ccc2c[n+](Cc3ccnc4ccccc34)ccc2c1	none
O=C(N/N=C/c1cccnc1)c1cc2c(ccc3ccccc32)o1	none
COc1ccccc1Cc1nc2ccccc2nc1SCC(=O)N1CCN(c2ccccc2)CC1	none
CNC(=O)c1ccccc1NC(=O)c1c(O)c2c([nH]c1=O)CCCC2	Cruzain inh noDet inconclusive
CCCSc1nc2c(cnn2-c2ccc(C)c(C)c2)c(=O)[nH]1	none
COc1ccc(/C=C/C(=O)Nc2ccc(OC)cc2[N+](=O)[O-])cc1	none
Cc1cc2c(cc1NC(=O)c1ccccc1C)n(C)c(=O)c(=O)n2C	none
CCOc1ccccc1NC(=O)Nc1cc(C(=O)NCc2ccc(C)cc2)ccc1N1CCCC1	none
O=C(NC1CCCCC1)C(c1ccc(F)cc1)N(C(=O)Cc1ccsc1)c1ccc(F)cc1 (stereo not given)	none
C[C@@]1([C@@H](NC(=O)c2cccs2)c2ccc(-c3ccccc3)cc2)C[C@H]1C1CCCCC1	Cruzain inh noDet 7.94µM
CCn1c(C)c(C2=CCN(S(=O)(=O)c3ccc(C)cc3)CC2)c2ccccc21	Cruzain inh noDet inconclusive
N[C@H](Cc1c[nH]c2ccccc12)P(=O)(O)O	none
Cc1ccc(NC(=O)c2nnn(CC(=O)Nc3ccccc3)c2N)cc1C	Cruzain inh noDet inconclusive
COc1ccc(S(=O)(=O)c2c(Nc3cccc(C)c3C)sc(C(=O)c3ccccc3)c2N)cc1	Cruzain inh noDet 6.31µM
Cc1ccc(-c2csc(N(Cc3ccccc3)C(=O)COc3ccccc3)n2)cc1	Cruzain inh noDet 7.94µM
COc1cccc([C@@H]2Oc3ccc(Br)cc3C[C@H]2OC(=O)NS(=O)(=O)c2ccc(C)cc2)c1	none
O=C(NC1CCCCC1)C(c1ccccc1)N(C(=O)Cc1ccsc1)c1ccccc1 (stereo not given)	Cruzain inh noDet 16µM
Cc1ccc(C(=O)c2sc(Nc3ccc(F)cc3)c(C#N)c2N)cc1	Cruzain inh noDet inconclusive
O=C(CSc1nc2ccccc2s1)Nc1ccc2c(c1)oc1ccccc12	Cruzain inh noDet 15.8µM
COC(=O)c1ccccc1NC(=O)c1ccc(-c2ccc(Br)cc2)o1	Cruzain inh noDet 7.9µM
